Results: PMC5540273 (PLoS ONE, 2017)
Several values for one entry are separate records, joined by “and”; a condition that tells them apart may be missing. Equal values may be shown once. Read-outs that look alike come from different tables or passages of the source.

What was measured:
PKMYT1 = details: concentration: 1 μM, replicates: in singlicate, n = 1
PKN1 = details: concentration: 1 μM, replicates: in singlicate, n = 1
PKN2 = details: concentration: 1 μM, replicates: in singlicate, n = 1
PLK1 = details: concentration: 1 μM, replicates: in singlicate, n = 1
PLK2 = details: concentration: 1 μM, replicates: in singlicate, n = 1
PLK3 = details: concentration: 1 μM, replicates: in singlicate, n = 1
PLK4 = details: concentration: 1 μM, replicates: in singlicate, n = 1
PRKCD = details: concentration: 1 μM, replicates: in singlicate, n = 1
PRKCE = details: concentration: 1 μM, replicates: in singlicate, n = 1
PRKCH = details: concentration: 1 μM, replicates: in singlicate, n = 1
PRKCI = details: concentration: 1 μM, replicates: in singlicate, n = 1
PRKCQ = details: concentration: 1 μM, replicates: in singlicate, n = 1
PRKD1 = details: concentration: 1 μM, replicates: in singlicate, n = 1
PRKD2 = details: concentration: 1 μM, replicates: in singlicate, n = 1
PRKD3 = details: concentration: 1 μM, replicates: in singlicate, n = 1
PRKG1 = details: concentration: 1 μM, replicates: in singlicate, n = 1
PRKG2 = details: concentration: 1 μM, replicates: in singlicate, n = 1
PRKR = test system: T1, PRKR; details: concentration: 1 μM, replicates: in singlicate, n = 1
T1 construct: gene EIF2AK2

PRKX = details: concentration: 1 μM, replicates: in singlicate; n = 1
PRP4 = details: concentration: 1 μM, replicates: in singlicate, n = 1
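Also: KINOMEscan kinase panel screen.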

## NS(=O)(=O)c1cccc(-c2ccc3ncc(N4CCOCC4)nc3c2)c1 [GSK1535721]
PKMYT1
  %Inh: 1%
PKN1
  %Inh: 0%
PKN2
  %Inh: 0%
PLK1
  %Inh: 0%
PLK2
  %Inh: 0%
PLK3
  %Inh: 5%
PLK4
  %Inh: 15%
PRKCD
  %Inh: 4%
PRKCE
  %Inh: 1%
PRKCH
  %Inh: 8%
PRKCI
  %Inh: 21%
PRKCQ
  %Inh: 2%
PRKD1
  %Inh: 0%
PRKD2
  %Inh: 20%
PRKD3
  %Inh: 0%
PRKG1
  %Inh: 0%
PRKG2
  %Inh: 14%
PRKR
  %Inh: 10%
PRKX
  %Inh: 0%
PRP4
  %Inh: 2%

## COc1cc2c(cc1OCCN1CCN(C)CC1)ncc1c3ccc(C#N)cc3[nH]c21
PKMYT1
  %Inh: 0%
PKN1
  %Inh: 56%
PKN2
  %Inh: 25%
PLK1
  %Inh: 0%
PLK2
  %Inh: 16%
PLK3
  %Inh: 16%
PLK4
  %Inh: 0%
PRKCD
  %Inh: 1%
PRKCE
  %Inh: 0%
PRKCH
  %Inh: 0%
PRKCI
  %Inh: 22%
PRKCQ
  %Inh: 17%
PRKD1
  %Inh: 0%
PRKD2
  %Inh: 0%
PRKD3
  %Inh: 10%
PRKG1
  %Inh: 0%
PRKG2
  %Inh: 13%
PRKR
  %Inh: 30%
PRKX
  %Inh: 19%
PRP4
  %Inh: 79%

## N#Cc1ccc(-c2cc(-c3c[nH]nc3-c3ccccn3)ccn2)cc1 [GW693028]
PKMYT1
  %Inh: 1%
PKN1
  %Inh: 0%
PKN2
  %Inh: 0%
PLK1
  %Inh: 0%
PLK2
  %Inh: 0%
PLK3
  %Inh: 0%
PLK4
  %Inh: 0%
PRKCD
  %Inh: 0%
PRKCE
  %Inh: 16%
PRKCH
  %Inh: 18%
PRKCI
  %Inh: 0%
PRKCQ
  %Inh: 15%
PRKD1
  %Inh: 63%
PRKD2
  %Inh: 40%
PRKD3
  %Inh: 0%
PRKG1
  %Inh: 0%
PRKG2
  %Inh: 0%
PRKR
  %Inh: 0%
PRKX
  %Inh: 2%
PRP4
  %Inh: 41%

## CC(C)(C)n1cnc2c(N)ncnc21 [SKF-97359]
PKMYT1
  %Inh: 0%
PKN1
  %Inh: 0%
PKN2
  %Inh: 0%
PLK1
  %Inh: 0%
PLK2
  %Inh: 0%
PLK3
  %Inh: 0%
PLK4
  %Inh: 0%
PRKCD
  %Inh: 1%
PRKCE
  %Inh: 0%
PRKCH
  %Inh: 0%
PRKCI
  %Inh: 0%
PRKCQ
  %Inh: 0%
PRKD1
  %Inh: 0%
PRKD2
  %Inh: 13%
PRKD3
  %Inh: 0%
PRKG1
  %Inh: 12%
PRKG2
  %Inh: 0%
PRKR
  %Inh: 0%
PRKX
  %Inh: 0%
PRP4
  %Inh: 17%

## Cc1c(Cn2c(C)nn3c(=O)cc(N4CCOC(C)C4)nc23)cccc1C(F)(F)F (stereo not drawn) [GSK2344444]
PKMYT1
  %Inh: 0%
PKN1
  %Inh: 0%
PKN2
  %Inh: 0%
PLK1
  %Inh: 0%
PLK2
  %Inh: 0%
PLK3
  %Inh: 0%
PLK4
  %Inh: 0%
PRKCD
  %Inh: 0%
PRKCE
  %Inh: 0%
PRKCH
  %Inh: 0%
PRKCI
  %Inh: 0%
PRKCQ
  %Inh: 0%
PRKD1
  %Inh: 0%
PRKD2
  %Inh: 0%
PRKD3
  %Inh: 22%
PRKG1
  %Inh: 14%
PRKG2
  %Inh: 0%
PRKR
  %Inh: 0%
PRKX
  %Inh: 3%
PRP4
  %Inh: 0%

## Cn1ccc2ncnc(Oc3ccc(NC(=O)Nc4ccncc4)c(Cl)c3)c21
PKMYT1
  %Inh: 2%
PKN1
  %Inh: 0%
PKN2
  %Inh: 0%
PLK1
  %Inh: 0%
PLK2
  %Inh: 8%
PLK3
  %Inh: 0%
PLK4
  %Inh: 0%
PRKCD
  %Inh: 6%
PRKCE
  %Inh: 0%
PRKCH
  %Inh: 16%
PRKCI
  %Inh: 0%
PRKCQ
  %Inh: 0%
PRKD1
  %Inh: 14%
PRKD2
  %Inh: 0%
PRKD3
  %Inh: 0%
PRKG1
  %Inh: 3%
PRKG2
  %Inh: 0%
PRKR
  %Inh: 0%
PRKX
  %Inh: 0%
PRP4
  %Inh: 14%

## O=C(Nc1n[nH]c2cc(-c3cccc(F)c3)ccc12)C1CC1 [SB-735464]
PKMYT1
  %Inh: 1%
PKN1
  %Inh: 7%
PKN2
  %Inh: 17%
PLK1
  %Inh: 0%
PLK2
  %Inh: 37%
PLK3
  %Inh: 13%
PLK4
  %Inh: 4%
PRKCD
  %Inh: 0%
PRKCE
  %Inh: 34%
PRKCH
  %Inh: 8%
PRKCI
  %Inh: 0%
PRKCQ
  %Inh: 5%
PRKD1
  %Inh: 0%
PRKD2
  %Inh: 0%
PRKD3
  %Inh: 1%
PRKG1
  %Inh: 16%
PRKG2
  %Inh: 0%
PRKR
  %Inh: 0%
PRKX
  %Inh: 0%
PRP4
  %Inh: 7%

## O=C1NC(=O)C(N2CCc3ccccc32)=C1c1cccc(Cl)c1 [SB-408010]
PKMYT1
  %Inh: 20%
PKN1
  %Inh: 0%
PKN2
  %Inh: 3%
PLK1
  %Inh: 27%
PLK2
  %Inh: 0%
PLK3
  %Inh: 4%
PLK4
  %Inh: 25%
PRKCD
  %Inh: 0%
PRKCE
  %Inh: 19%
PRKCH
  %Inh: 13%
PRKCI
  %Inh: 1%
PRKCQ
  %Inh: 29%
PRKD1
  %Inh: 4%
PRKD2
  %Inh: 6%
PRKD3
  %Inh: 3%
PRKG1
  %Inh: 0%
PRKG2
  %Inh: 0%
PRKR
  %Inh: 0%
PRKX
  %Inh: 0%
PRP4
  %Inh: 8%

## NS(=O)(=O)CCc1cccc(Nc2nccc(-c3c(-c4cccc(NC(=O)c5c(F)cccc5F)c4)nn4ccccc34)n2)c1 [GSK336735]
PKMYT1
  %Inh: 0%
PKN1
  %Inh: 0%
PKN2
  %Inh: 0%
PLK1
  %Inh: 0%
PLK2
  %Inh: 25%
PLK3
  %Inh: 48%
PLK4
  %Inh: 12%
PRKCD
  %Inh: 40%
PRKCE
  %Inh: 0%
PRKCH
  %Inh: 32%
PRKCI
  %Inh: 11%
PRKCQ
  %Inh: 55%
PRKD1
  %Inh: 40%
PRKD2
  %Inh: 12%
PRKD3
  %Inh: 56%
PRKG1
  %Inh: 2%
PRKG2
  %Inh: 0%
PRKR
  %Inh: 0%
PRKX
  %Inh: 13%
PRP4
  %Inh: 18%

## Cc1cn2c(=O)cc(N3CCOCC3)nc2n1Cc1cccc(Cl)c1Cl [GSK2334006]
PKMYT1
  %Inh: 12%
PKN1
  %Inh: 33%
PKN2
  %Inh: 0%
PLK1
  %Inh: 24%
PLK2
  %Inh: 0%
PLK3
  %Inh: 0%
PLK4
  %Inh: 0%
PRKCD
  %Inh: 0%
PRKCE
  %Inh: 13%
PRKCH
  %Inh: 28%
PRKCI
  %Inh: 31%
PRKCQ
  %Inh: 28%
PRKD1
  %Inh: 0%
PRKD2
  %Inh: 10%
PRKD3
  %Inh: 18%
PRKG1
  %Inh: 0%
PRKG2
  %Inh: 0%
PRKR
  %Inh: 0%
PRKX
  %Inh: 24%
PRP4
  %Inh: 0%

## O=c1cc(N2CCOCC2)nc2n(Cc3cccc(F)c3)ccn12 [GSK2297430]
PKMYT1
  %Inh: 0%
PKN1
  %Inh: 20%
PKN2
  %Inh: 0%
PLK1
  %Inh: 1%
PLK2
  %Inh: 0%
PLK3
  %Inh: 0%
PLK4
  %Inh: 0%
PRKCD
  %Inh: 2%
PRKCE
  %Inh: 3%
PRKCH
  %Inh: 31%
PRKCI
  %Inh: 0%
PRKCQ
  %Inh: 11%
PRKD1
  %Inh: 6%
PRKD2
  %Inh: 0%
PRKD3
  %Inh: 0%
PRKG1
  %Inh: 10%
PRKG2
  %Inh: 0%
PRKR
  %Inh: 0%
PRKX
  %Inh: 2%
PRP4
  %Inh: 0%

## COc1ccc(Nc2nccc(N3CCC(NC(=O)Nc4cccc(C(C)=O)c4)C3)n2)cc1 (stereo not drawn) [GSK1379731]
PKMYT1
  %Inh: 0%
PKN1
  %Inh: 3%
PKN2
  %Inh: 0%
PLK1
  %Inh: 7%
PLK2
  %Inh: 0%
PLK3
  %Inh: 0%
PLK4
  %Inh: 0%
PRKCD
  %Inh: 0%
PRKCE
  %Inh: 0%
PRKCH
  %Inh: 0%
PRKCI
  %Inh: 18%
PRKCQ
  %Inh: 18%
PRKD1
  %Inh: 0%
PRKD2
  %Inh: 11%
PRKD3
  %Inh: 7%
PRKG1
  %Inh: 0%
PRKG2
  %Inh: 0%
PRKR
  %Inh: 0%
PRKX
  %Inh: 24%
PRP4
  %Inh: 0%

## CCc1nc(-c2cccc(C)c2)c(-c2ccnc(NCc3ccccc3)c2)s1
PKMYT1
  %Inh: 5%
PKN1
  %Inh: 14%
PKN2
  %Inh: 0%
PLK1
  %Inh: 0%
PLK2
  %Inh: 7%
PLK3
  %Inh: 6%
PLK4
  %Inh: 0%
PRKCD
  %Inh: 16%
PRKCE
  %Inh: 0%
PRKCH
  %Inh: 0%
PRKCI
  %Inh: 0%
PRKCQ
  %Inh: 31%
PRKD1
  %Inh: 0%
PRKD2
  %Inh: 13%
PRKD3
  %Inh: 0%
PRKG1
  %Inh: 0%
PRKG2
  %Inh: 0%
PRKR
  %Inh: 0%
PRKX
  %Inh: 0%
PRP4
  %Inh: 6%

## COc1ccc(Nc2nccc(N3CCC(NC(=O)Nc4cc(C)ccc4C)C3)n2)cc1 (stereo not drawn) [GSK1379741]
PKMYT1
  %Inh: 0%
PKN1
  %Inh: 0%
PKN2
  %Inh: 0%
PLK1
  %Inh: 0%
PLK2
  %Inh: 0%
PLK3
  %Inh: 0%
PLK4
  %Inh: 0%
PRKCD
  %Inh: 0%
PRKCE
  %Inh: 13%
PRKCH
  %Inh: 0%
PRKCI
  %Inh: 7%
PRKCQ
  %Inh: 22%
PRKD1
  %Inh: 0%
PRKD2
  %Inh: 0%
PRKD3
  %Inh: 4%
PRKG1
  %Inh: 0%
PRKG2
  %Inh: 0%
PRKR
  %Inh: 0%
PRKX
  %Inh: 6%
PRP4
  %Inh: 22%

## Cl.Cl.Cl.Fc1ccc(-c2ncn(C3CCNCC3)c2-c2ccnc(Nc3ccccc3)n2)cc1 [SB-238039]
PKMYT1; 1 µM
  %Inh: 0% and 1%
PKN1; 1 µM
  %Inh: 0% and 9%
PKN2; 1 µM
  %Inh: 0% and 24%
PLK1; 1 µM
  %Inh: 4% and 0%
PLK2; 1 µM
  %Inh: 6% and 0%
PLK3; 1 µM
  %Inh: 15% and 0%
PLK4; 1 µM
  %Inh: 7% and 26%
PRKCD; 1 µM
  %Inh: 66% and 28%
PRKCE; 1 µM
  %Inh: 69% and 29%
PRKCH; 1 µM
  %Inh: 58% and 19%
PRKCI; 1 µM
  %Inh: 53% and 34%
PRKCQ; 1 µM
  %Inh: 20% and 50%
PRKD1; 1 µM
  %Inh: 96.5% and 91.3%
PRKD2; 1 µM
  %Inh: 95.3% and 91.8%
PRKD3; 1 µM
  %Inh: 88% and 90.8%
PRKG1; 1 µM
  %Inh: 3% and 0%
PRKG2; 1 µM
  %Inh: 0% and 28%
PRKR; 1 µM
  %Inh: 0% and 3%
PRKX
  %Inh: 0%
PRP4; 1 µM
  %Inh: 32% and 0%
